High-throughput results from PubChem BioAssay.
Shown are actives, neighbours in structure and some others; about 18% of the full set was active somewhere.
TDP1 cell noCPT = qHTS for Inhibitors of human tyrosyl-DNA phosphodiesterase 1 (TDP1): qHTS in cells in absence of CPT | Potency, µM (top dose mostly 46.2 µM), inactives show top-dose activity change, negative = growth inhibition, usual class: inhibitors | actives 15% (n = 420,000) | DT40 Tdp1-/- hTDP1 cells, no CPT, ATP luminescence, 48 h; note: nearly all actives have a fitted effect of over 55% in size
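Growth kinetics read by CellTiter-Glo luminescence after ≥48 hr at 37 °C. Cells: DT40 Tdp1-/- stably carrying human TDP1, 400 per well, compound exposure in the absence of CPT (DMSO vehicle).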
DT40 TDP1 CPT = qHTS for Inhibitors of human tyrosyl-DNA phosphodiesterase 1 (TDP1): qHTS in cells in presence of CPT. actives 12% (n = 420,000). AID 686979, 2013. chicken DT40 Tdp1-/-;hTDP1 cells + 20 nM CPT, ATP luminescence, 48 h. Potency, µM (doses to about 46.2 µM), for the others: top-dose activity change, negative = growth inhibition, actives largely listed as inhibitors; note: nearly all actives have a fitted effect of over 55% in size
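Cell growth measured by CellTiter-Glo luminescence after a minimum 48 h, 37 C compound exposure with 20 nM CPT in Tdp1-knockout DT40 cells stably expressing hTDP1, seeded 400/well; qHTS titration format.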
PLK1 PBD inh = qHTS for Inhibitors of PLK1-PDB (polo-like kinase 1 - polo-box domain): Primary Screen. Plk1 PBD binding of FITC phosphopeptide, fluorescence polarization. Potency, µM, for inactives: max response, negative = inhibition, actives largely listed as inhibitors. actives 2.8% (n = 360,000). AID 720504, 2013; note: series mostly up to about 57 µM; nearly all actives have a fitted effect of over 65% in size
Target sequence (P53350 whole entry, looked up, the tested form may be a part): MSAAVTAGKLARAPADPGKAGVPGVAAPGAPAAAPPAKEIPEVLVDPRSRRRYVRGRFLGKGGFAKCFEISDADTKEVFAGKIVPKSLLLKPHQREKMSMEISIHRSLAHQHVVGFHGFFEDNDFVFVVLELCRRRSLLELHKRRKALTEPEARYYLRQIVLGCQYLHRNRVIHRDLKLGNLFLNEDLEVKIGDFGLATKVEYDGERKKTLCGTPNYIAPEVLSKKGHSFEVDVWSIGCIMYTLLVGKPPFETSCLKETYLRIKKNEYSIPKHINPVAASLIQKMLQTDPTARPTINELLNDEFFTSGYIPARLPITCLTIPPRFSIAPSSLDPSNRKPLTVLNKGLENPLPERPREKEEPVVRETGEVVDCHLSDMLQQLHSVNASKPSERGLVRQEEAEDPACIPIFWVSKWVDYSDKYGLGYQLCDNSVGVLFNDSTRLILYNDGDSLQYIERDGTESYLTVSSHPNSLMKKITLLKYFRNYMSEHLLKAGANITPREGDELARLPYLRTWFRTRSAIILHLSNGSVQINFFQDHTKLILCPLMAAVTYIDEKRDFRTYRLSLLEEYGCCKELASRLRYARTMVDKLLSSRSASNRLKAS
GCN5L2 inh = qHTS Assay for Inhibitors of GCN5L2; Histone acetyltransferase KAT2A (Homo sapiens), Q92830; GCN5L2 HAT assay, ThioGlo1 CoA-SH fluorescence; Potency, µM (doses to about 58.9 µM), for the others: at the top dose activity change, negative = inhibition, actives largely listed as inhibitors; actives 0.21% (n = 390,000); AID 504327, 2011
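Free CoA generated was detected with ThioGlo1 (50uM) fluorescence at Ex340nm/Em540nm, read immediately and after 20 min at room temperature. Enzyme, 20 nM in HEPES pH 7.5 buffer, saw compounds 15 min before adding 75uM H3(1-25) peptide and 70uM acetyl-CoA.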
VDR inh = Inhibitors of the vitamin D receptor (VDR): qHTS. Vitamin D3 receptor (Homo sapiens), P11473. VDR-SRC2-3 peptide fluorescence polarization, 2 h. Potency, µM, for the others: max response, negative = inhibition, usual class: inhibitors. actives 0.93% (n = 400,000). AID 504847, 2011
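The screen uses fluorescence polarization to detect compounds that interfere with recruitment of the SRC2-3 coactivator peptide to VDR; plates are read after 2 h at room temperature.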
TDP1 inh = qHTS Assay for Inhibitors of Tyrosyl-DNA Phosphodiesterase (TDP1); Potency, µM (titrated, usually from 130 µM), for inactives: at the top dose activity change, negative = inhibition, usual class: inhibitors; actives 0.28% (n = 350,000); Tyrosyl-DNA phosphodiesterase 1 (Homo sapiens), Q9NUW8; recombinant TDP1, AlphaScreen DNA substrate cleavage; AID 485290, 2010; note: nearly all actives have a fitted effect of over 40% in size
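Compounds were preincubated with Tdp1 (1 nM final) for 15 min at room temperature before substrate (15 nM final) started a 5 min reaction; beads (10 ug/ml final) were then added for 10 min before AlphaScreen detection.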
* = called active by the depositor; ? = inconclusive; . = no result given; [ ] = dose if it differs, or a comment. Calls come from the whole dose curve; as a rule, active = well fitted curve in the direction sought with a large enough effect; inconclusive = small, poorly fitted or top-dose-only effect, or another doubt; inactive = no such curve, though single readings can be large; an effect the other way counts as inactive or inconclusive. % is set by controls: 0 for no effect and ±100 for the full control effect; potency is the fitted concentration of half-maximal effect.

SMILES | TDP1 cell noCPT | DT40 TDP1 CPT | PLK1 PBD inh | GCN5L2 inh | VDR inh | TDP1 inh
c1coc(CNc2nc3sc4c(c3c3ncnn23)CCCC4)c1 | 12µM* | ? | -17% | -9% | 7% | 4%
O=C1OC(Oc2ccccc2)(c2ccccc2)c2ccccc21 (stereo not given) | -29% | 5% | -8% | -1% | -2% | -8%
CCOc1cc(CNn2cnnc2)cc(Cl)c1OCC(=O)NC(C)(C)C | -22% | -5% | 0% | -2% | -3% | .
C(=C\c1ccccn1)/c1cccnc1 | . | . | . | -29% | . | .
O=C([C@@H]1CC=C[C@@H]2CCN(C3CC3)C(=O)[C@@H]21)N1CCN(c2ccccc2)CC1 | 4% | -9% | -13% | . | -2% | .
CCOc1ccc(C2=NC(c3ccc(OC)cc3)=Nc3ccc(Cl)cc3N2)cc1 | 21µM* | ? | . | 0% | 2% | 5%
CC(=O)N1N=C(c2ccc(C)cc2)CC1c1cn(-c2ccccc2)nc1-c1cccs1 (stereo not given) | ? | 16µM* | . | 1% | 4% | -2%
COCCNC(=O)C1=C(N)C(C(=O)Nc2ccc(C)c(S(=O)(=O)N3CCCCC3)c2)SC1=Nc1ccc(C)cc1C (stereo not given) | 18µM* | 18µM* | -9% | -7% | 12% | 11%
COC(=O)[C@@H]1CCCN1C(=O)[C@H]1C[C@@H]1[C@H](NC(=O)OCc1ccccc1)c1ccccc1 | . | . | . | . | . | 2%
CC(=O)OC1CC2CCC1(C)C2(C)C (stereo not given) | . | . | . | 39% | 9% | 8%
CCOC(=O)C1=C(C)NC2=C(C(=O)c3ccccc32)C1c1cccc2ccccc12 (stereo not given) | 12µM* | ? | -7% | -18% | -6% | .
CC1CCCC(NCC(O)COC(c2ccc(F)cc2)c2ccc(F)cc2)C1C (stereo not given) | 2.6µM* | 5.2µM* | 2% | -3% | 10% | 1%
COc1ccc(-c2c(C)sc(NC(=O)c3ccnn3C)c2C#N)cc1 | ? | -11% | -9% | 5% | -5% | 0%
CCCOc1ccc(C(F)(F)F)cc1NC(=O)c1cc(C)on1 | 7% | -6% | -14% | 0% | -22% | 0%
CC(C)c1ccc(NC(=O)CSc2nc3ccccc3nc2N2CCCC2)cc1 | 13µM* | 18µM* | -8% | -2% | -15% | .
O=C(c1ccccc1)N1CCN(CCc2ccncc2)CC1 | -5% | -17% | . | -8% | 19% | 1%
COC(=O)c1[nH]nc(C(=O)OC(C)(C)C)c1-c1ccccc1 | 13µM* | 16µM* | -11% | -6% | -14% | 8%
CN1CCN(NC(=O)c2cc(-c3ccccn3)nc3ccccc23)CC1 | -10% | 14% | -9% | -6% | -16% | 5%
CCCCN(CCCC)CCNC(=O)c1cc(=O)[nH]c2ccc(S(=O)(=O)N3CCCCCC3)cc12 | 16µM* | ? | . | 0% | 8% | 0%
CCOC(=O)C(C)Oc1cccc2c(=O)n(CC(=O)NCc3ccc(F)cc3)ccc12 (stereo not given) | 0.73µM* | 0.82µM* | 4% | 4% | 20% | .
COc1ccc(C(CNC(=O)c2oc3ccc(Br)cc3c2C)N2CCCCC2)cc1 (stereo not given) | 9.2µM* | 13µM* | 0% | -6% | 6% | 5%
Cc1ccc(C2/C=C\CC(NC(=O)OCC3c4ccccc4-c4ccccc43)CC(=O)N2Cc2ccccc2)cc1 (stereo not given) | 16µM* | ? | -6% | -8% | -10% | 0%[56.1 µM]
O=S(=O)(NCc1cn2ccsc2n1)c1cccs1 | -15% | -2% | -5% | 3% | 11% | 9%
COc1nc(OC)nc(N2CCCCCC2)n1 | -15% | ? | 3% | -4% | 11% | -3%
CC(=O)OC(COC1C[C@@H]2CC[C@@]1(C)C2(C)C)C[N+]1(C)CCCCC1 (stereo not given in full) | 18µM* | ? | -5% | -13% | -4% | 3%
SMILES | TDP1 cell noCPT | DT40 TDP1 CPT | PLK1 PBD inh | GCN5L2 inh | VDR inh | TDP1 inh
CCOc1ccc(-c2cc(C(=O)NCc3ccc(OCC)c(OC)c3)[nH]n2)cc1 | -25% | 0% | . | -2% | 3% | -6%
COc1ccc(-n2cc(C(=O)N(C)c3cc(C)ccc3OC)c3ccccc3c2=O)cc1 | 21µM* | ? | . | -8% | -5% | 10%
O=C(CC1CCCCC1)N=C1SC2CS(=O)(=O)CC2N1c1ccccc1 (stereo not given) | -19% | -21% | 27µM* | -9% | -14% | 2%
O=C1CC(N2CCN(c3ccc(O)cc3)CC2)C(=O)N1c1ccc2c(c1)OCO2 (stereo not given) | -12% | 0% | -9% | 1% | 4% | -3%
C/C(=C\c1ccco1)CN1CCOc2ccc(CN3CCC(Oc4cccnc4)CC3)cc2C1 | -33% | 2%[9.04 µM] | . | . | . | .
COCc1cc(=O)[nH]c(-c2ccccc2)n1 | 19% | -1% | -28% | -11% | -16% | -5%
COC(=O)CSc1ncc2c(n1)-c1ccccc1N(Cc1ccc(Cl)cc1)S2(=O)=O | 0% | -15% | . | -23% | 10% | 5%
O=C(N/N=C\c1ccccc1O)c1ccccc1O | 0.53µM* | 0.53µM* | . | ? | -1% | 32µM*
O=C1CC(c2ccncc2)c2cc3c(cc2N1)OCCO3 (stereo not given) | -3% | 5% | -6% | -10% | 10% | 0%
CC(=O)Nc1ccc(S(=O)(=O)NCC2CC3CCC2C3)cc1 (stereo not given) | ? | ? | 4% | . | 1% | .
CC(=O)NC(CC(C)C)C(=O)NC(Cc1ccccc1)C(=O)CCl (stereo not given) | 2.6µM* | 2.3µM* | -7% | . | ? | .
CC(Sc1nc2ncc(Cl)cc2[nH]1)C(=O)NC1(C#N)CCCCC1 (stereo not given) | ? | ? | -15% | -6% | -2% | 0%
C/C(=N\NC(=O)c1ccc(-c2ccccc2)cc1)C1C(=O)c2ccccc2C1=O | 21µM* | 21µM* | -19% | -1% | 8% | 0%
CC(C)NCC(O)(c1ccc(Cl)cc1)c1ccc(Cl)cc1 | 21µM* | ? | -3% | -10% | -2% | 1%
CC(=O)c1ccc[n+](CC(=O)c2ccc(F)cc2)c1 | -1% | -8% | . | . | . | .
Cc1cc(C)n(-c2nc3c(c(=O)[nH]c(=O)n3C)n2CC(O)COc2ccc(Cl)cc2Cl)n1 (stereo not given) | 5.8µM* | 6.5µM* | -9% | -3% | 38% | 2%
NC(=O)CC(NC(=O)c1cccc(Br)c1)c1ccc(N2CCCCCC2)c([N+](=O)[O-])c1 (stereo not given) | 6.5µM* | 5.8µM* | 0% | -15% | -18% | .
CNc1nc(C23CC4CC(CC(C4)C2)C3)cs1 | ? | ? | -7% | -11% | 13% | 5%
